In the library only some 4.6% were active in any assay of this set; here they are far more common.
TRHR PAM = TRH receptor (human) allosteric enhancement; P34981; TRHR cells, fluo-8 calcium fluorescence, EC20 TRH enhancement; enhancement, % at 2 µM; hit rate 0.66% among 360,000; AID 493056; in the data active means enhancement above about 30%; further: 0% is about no effect
Target sequence (P34981 whole entry, looked up): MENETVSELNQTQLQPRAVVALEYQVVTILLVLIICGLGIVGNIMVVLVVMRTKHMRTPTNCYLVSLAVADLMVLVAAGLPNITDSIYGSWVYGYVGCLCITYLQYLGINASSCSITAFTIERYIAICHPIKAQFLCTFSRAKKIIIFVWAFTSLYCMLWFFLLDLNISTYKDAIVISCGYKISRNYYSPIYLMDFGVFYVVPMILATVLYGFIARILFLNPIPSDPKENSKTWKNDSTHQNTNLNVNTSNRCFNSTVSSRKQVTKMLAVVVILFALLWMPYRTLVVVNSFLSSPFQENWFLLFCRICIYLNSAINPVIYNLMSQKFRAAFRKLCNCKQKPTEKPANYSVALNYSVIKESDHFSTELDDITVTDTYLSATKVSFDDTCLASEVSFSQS
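TRHR-expressing cells loaded with fluo-8 calcium dye were read kinetically (ex 480/em 530) during compound addition, then stimulated with an EC20 of TRH (10 nM final). Enhancement of the Gq-mediated intracellular calcium response was scored.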
D1 PAM = enhances dopamine response at the human D1 receptor. AID 504651. potentiation, % at 10 µM. hit rate 0.036% among 360,000. HEK293 TREx D1 cells, calcium flux, dopamine EC20 potentiation. P21728; in the data active means potentiation above about 30%; further: 0% is about no effect
D1 ag = activates the human D1 dopamine receptor; hit rate 1% among 360,000; P21728; AID 504660; HEK293 T-REx D1 cells, calcium flux, agonist mode; activation, % at 2 µM; further: 0% is about no effect
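Tetracycline-induced HEK293 TREx D1 cells, force-coupled to calcium signalling, were dye-loaded with a no-wash calcium kit. Compound was pin-added after a 10 s baseline. Fluorescence was read kinetically at 1 cycle/s for 180 s, with calcium rises flagged as agonism.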
D1 antagonist = blocks dopamine activation of the human D1 receptor | AID 504652 | P21728 | HEK293 TREx D1 cells, calcium flux, dopamine EC80; hits give low values | activity change, negative = inhibition, % at 10 µM | hit rate 3.2% among 360,000; in the data active means activity change below about -30%; further: on the % scale 0 is the no-effect control and ±100 the full control effect
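Using tetracycline-induced force-coupled D1 Hek293 cells and a calcium dye, signals were followed for 180 s after compound, then for 180 s after EC80 dopamine, to detect inhibitors.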
TRHR agonist = activates the human TRH receptor | P34981 | TRHR cells, calcium flux fluo-8, FDSS agonist mode | activation, % at 2 µM | hit rate 0.18% among 360,000; further: 0% is about no effect
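Fluo-8-loaded TRHR cells; 10 s baseline, compound added, kinetic Ca2+ fluorescence read 1/s, agonist mode.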
* marks the source's active call; other numbers are inactive results; . = no result shown; ! = not active in a repeat. Unless noted, no stated cut-off is given here; in the data, active means activation above about 30%; inactive means the rest.

SMILES | TRHR PAM | D1 PAM | D1 ag | D1 antagonist | TRHR agonist
CCN(CC1COc2ccccc2O1)S(=O)(=O)c1ccc(C)cc1 (stereo unspecified) | -1 | -4 | 10 | -33* | 1
CCOc1ccc(NS(=O)(=O)c2ccc(NC(=S)NC(C)=O)cc2)cc1 | -6 | -5 | 95* | -11 | 5
O=C(NCCCn1ccnc1)c1cccc(S(=O)(=O)Nc2ccc(Br)cc2)c1 | 36* | 5 | 51* | 7 | 0
CCN(CC)CCN(C(=O)c1ccco1)c1nc2c(C)c(C)ccc2s1 | 38* | -3 | 19 | 4 | -1
O=c1c2ccccc2n(Cc2ccccc2F)c(=O)n1-c1cccc(F)c1 | -4 | 0 | 5 | -5 | -1
COCCNC(=O)c1cc2c(s1)-c1ccc(Cl)cc1SC2 | 7 | -9 | 4 | -92* | 0
Cc1cc(-c2ccc(S(=O)(=O)Nc3cc(Cl)ccc3C)s2)on1 | -1 | -5 | 13 | -5 | 0
O=C(COC(=O)c1cc[n+]([O-])cc1)Nc1ccc(Br)cc1 | 5 | 7 | 1 | 9 | 0
Cc1ccc(C)c(N2CCN(C(=O)c3cc(S(=O)(=O)N4CCCCC4)cn3C)CC2)c1 | -2 | -1 | 4 | -18 | -1
COc1cccc2c1cc1c(=O)n(CC(=O)NCc3ccco3)nc(C)n12 | 3 | -2 | 1 | 3 | 0
CNCCCCOc1ccccc1-c1ccccc1 | 10 | -6 | 38* | -48* | 1
CCCS(=O)(=O)c1ncc(Cl)c(C(=O)N2CCN(c3ccc(OC)cc3)CC2)n1 | 3 | -3 | 0 | -6 | 0
O=C(NCCCN1CCCC1=O)C(=O)Nc1cccc(F)c1 | 6 | -6 | 7 | -44* | 0
Cc1ccc2oc(C(=O)Nc3ccc(S(=O)(=O)Nc4nccc(C)n4)cc3)cc(=O)c2c1 | 9 | 0 | -1 | -19 | 0
CCSc1nnc2ccc(-c3ccc(C)cc3)nn12 | -3 | -4 | 59* | -28 | 0
Cc1ccc(S(=O)(=O)c2nnn3c2nc(NCc2ccccc2Cl)c2sccc23)cc1 | -8 | -4 | 4 | -1 | 1
CSc1ncccc1C(=O)NCC(c1cccs1)N1CCOCC1 (stereo unspecified) | 2 | -3 | 3 | -80* | 0
CC(C)c1c(C(=O)N/N=C/c2ccc(C(F)(F)F)cc2)nnn1-c1nonc1N | 1 | 9 | 253* | 8 | -1
CCCCN1CCc2c([nH]c3ccccc23)C1=O | 1 | 0 | 1 | -5 | 0
Cc1cccc(NC(=S)NCCC(C)C)c1 | 10 | -5 | 227* | 0 | -1
COc1ccc(NC2=CC(=O)CC(c3ccccc3)C2)c(OC)c1 (stereo unspecified) | 2 | -5 | 1 | 24 | 0
COC(=O)C1=NN(C(=O)c2cccc(Cl)c2)C(O)(C(C)(C)C)C1 (stereo unspecified) | 6 | -7 | 31* | -15 | 6
CC(C)(C)[C@@H]1C=C(C(N)=O)O[C@H](OCc2ccc(CO)cc2)C1 | 3 | -1 | 4 | 13 | 0
COc1cccc(-c2nc(SCC(=O)Nc3ccc4c(c3)OCCO4)c(-c3ccc(C)cc3)[nH]2)c1 | 3 | -3 | 0 | -7 | 0
CCC1S/C(=N/N=C/c2ccco2)N(Cc2ccc(F)cc2)C1=O (stereo unspecified) | -7 | 4 | 3 | -3 | 1
SMILES | TRHR PAM | D1 PAM | D1 ag | D1 antagonist | TRHR agonist
CCOC(=O)c1ccc(NC(=O)CCC(=O)N2Cc3ccccc3Oc3ncccc32)cc1 | 14 | 3 | 37* | 9 | -1
CC(=O)c1cccc(NC(=O)CCCSc2ccccc2)c1 | -9 | . | 15 | -39* | 0
CCNc1nc(Oc2ccc(C(=O)OC)cc2)nc(N(C)C)n1 | 4 | -5 | 12 | -31* | -1
Cc1ccc(S(=O)(=O)Nc2nc3n(n2)C(c2ccc(Cl)cc2)C=C(c2ccccc2)N3)cc1 (stereo unspecified) | -3 | -1 | 11 | 19 | 0
Cc1ccc(S(=O)(=O)c2cn(CC(=O)Nc3ccc4c(c3)OCO4)c3ccc(F)cc3c2=O)cc1 | 0 | -2 | 3 | 5 | 0
COc1cc2c(=O)n(Cc3ccccc3Cl)c(=O)n(CC(=O)Nc3ccc(C)c(C)c3)c2cc1OC | -3 | -1 | 2 | -1 | 1
Cn1c(=O)n(CC(=O)O)c(=O)c2c1nc1n2CCS1 | 40*! | -9 | 1 | -10 | -1
C=CCn1c(SCC(=O)N(CC)CC)nc(O)cc1=O | 0 | 1 | 3 | -2 | 0
CC(C)Cn1c(=O)c2ccccc2n2c(CCC(=O)Nc3cccc(Cl)c3)nnc12 | -2 | -3 | 0 | -4 | 0
Cc1nn(CCCC(=O)NCCc2ccccc2)c(=O)c2nn(-c3ccccc3)c(C)c12 | -10 | 0 | 0 | -36* | 0
COC(=O)c1ccccc1NC(=O)Cn1cc(S(=O)(=O)Cc2ccccc2F)c2ccccc21 | 2 | -2 | 9 | -18 | 1
CC(C)(c1ccccc1)c1ccc(OCCN2CCOCC2)cc1 | 5 | -7 | 4 | 0 | 0
COc1ccc(C2NC(=O)NC(C)=C2C(=O)Nc2cc(C)cc(C)c2)c(OC)c1 (stereo unspecified) | -5 | 1 | 1 | -2 | 0
O=C(O)c1cc2c(s1)-c1ccccc1OC2 | 6 | -2 | 2 | 10 | 0
COc1ccc(-c2cc(C)no2)cc1S(=O)(=O)Nc1c(C)cc(C)cc1C | 7 | -2 | 3 | 9 | 0
COc1ccc(CNc2nc(-c3cccnc3)nn2S(C)(=O)=O)cc1 | -6 | -2 | 4 | -31* | -1
CCOc1ccc(C2C(C#N)=C(N)SC(N)=C2C#N)cc1OC | 1 | -2 | 40* | -11 | 16
CCN1CCN(c2nc3ccccn3c(=O)c2/C=C(\C#N)S(=O)(=O)c2ccccc2)CC1 | 1 | -5 | 2 | -66* | 2
COc1ccc(CCNCc2cc(C)n(-c3ccc(OC)cc3)c2C)cc1 | -14 | -8 | 55* | -6 | 0
Nc1nonc1-c1nc2ccccc2n1CC(=O)Nc1ccccc1C(=O)O | 11 | 1 | 0 | 8 | 1
Cn1nnnc1SCCCNCc1ccccc1OCc1ccc(F)cc1 | -5 | -1 | 11 | 5 | 1
CCC(=O)N1CCc2cc(S(=O)(=O)NC(CC(C)C)C(=O)NCc3cccc(OC)c3)ccc21 (stereo unspecified) | -7 | 0 | 1 | 8 | -1
CC1=C(c2ccc(C)cc2)S(=O)(=O)N(Cc2ccc(C(=O)Nc3ccc(C)c(F)c3)cc2)C1=O | -12 | -6 | 11 | -10 | 1
N#Cc1c(-c2ccco2)nc(SCC(=O)Nc2cccc(Cl)c2)[nH]c1=O | -2 | -4 | 5 | 18 | -1

Screens as filed in PubChem BioAssay.
